Data: PubChem BioAssay AID463173 (ICCB-Longwood Screening Facility, Harvard Medical School, 2010)
Screen size: about 52,000 compounds; about 4,300 (8.3%) were called active. The sample holds actives, similar compounds and a random draw of the others, so the mix is not that of the screen. A number with no mark means an inactive call. Cut-off read from the data, not from the text of the source: active = survival mostly below about 52% (no sharp cut-off); inactive = mostly above about 56%.

system: DeltatarO mutant; assay: growth inhibition of S. aureus wild type versus tarO mutant, primary screen, teichoic acid synthesis inhibitors, RN4220, OD600 (AID 463173); details: OD600, 18 h, hits give low values, screened at 18.75 µg/mL (by protocol)

Compared with `CCC(c1nnnn1CCOC)N1CCN(c2nc3ccccc3s2)CC1` (centres undefined), `N=C(N)N1CCN(CC(O)COc2ccccc2)CC1` (centres undefined) is lower in survival: 87% for the first, 84% for the second.

Going from `C#CCn1cc(/C=C(/C#N)C(=O)Nc2ccccc2)c2ccccc21` to `O=C(Cn1c(=O)c2cccn2c2ccccc21)NCc1ccccc1F`, the survival rises from 54% to 84%.

First: CCCCNC(=O)C1CCN(c2nc(OC)nc(OC)n2)CC1
Second: COc1ccc(CNC(=O)c2cnc3sc(N4CCCC4)nn3c2=O)c(OC)c1
The survival of the first is higher: 83% for the first, 70% for the second.

First: Cc1ccc(C)c(OCCSc2nc3ccccc3n2CC(=O)N2CCOCC2)c1
Second: Cc1cccc(OCCSc2nc3ccccc3n2CC(=O)N2CCOCC2)c1C
The survival of the first is higher: 55% for the first, 50% for the second.

First: O=C(CSc1nc2ccccc2n1CC(=O)N1CCCC1)N1CCCCC1
Second: Cc1ccc(OCCSc2nc3ccccc3n2CC(=O)N2CCCCC2)c(C)c1
The survival of the first is higher: 85% for the first, 51% for the second.

Going from `CCn1c(SCC(N)=O)nc2ccccc21` to `COC(=O)Cn1c(SCCOc2ccccc2OC)nc2ccccc21`, the survival falls from 79% to 51%.

First: COc1ccccc1OCCSc1nc2ccccc2n1CC(=O)N1CCOCC1
Second: Cc1ccc(C(C)C)c(OCCSc2nc3ccccc3n2CC(O)CO)c1 (centres undefined)
The survival of the first is higher: 94% for the first, 48% for the second.

Going from `COc1ccc(CCC(=O)NCc2ccc3c(c2)CCN3C(=O)c2ccc(C)cc2)cc1` to `CC(C)Oc1ccc(CNC(=O)Cc2ccc(NC(=O)N3CCSc4ncccc43)cc2)cc1`, the survival rises from 75% to 102%.

First: CC1=C(c2ccc(Cl)cc2)S(=O)(=O)N=C1N1CCN(c2cccc(C)c2)C(C)C1 (centres undefined)
Second: CC1CCCN(c2nc3c(-c4ccc(Cl)cc4)nnn3c3ccccc23)C1 (centres undefined)
The survival of the first is higher: 89% for the first, 87% for the second.

First: CCOC(=O)N1CCC(NC(=O)c2cnn(-c3ccc(OC)cc3)c2C2CCN(C(=O)OC(C)(C)C)CC2)CC1
Second: CC(=O)c1ccc(N2CCN(C(=O)C3CCN(S(=O)(=O)c4cccc5nonc45)CC3)CC2)cc1
The survival of the first is higher: 84% for the first, 79% for the second.

Going from `CCOc1ccc(NC(=O)C(C)Sc2nnc3cc(C)c4ccccc4n23)cc1` (centres undefined) to `CCOc1ccc(OCC)c(NC(=O)c2cnc3c(-c4ccccc4)c(C)nn3c2C)c1`, the survival rises from 73% to 91%.

First: CCCCNC(=O)c1cnn2c(C)c(Cc3c(C)cc(C)cc3C)c(C)nc12
Second: CCCCOC(=O)c1ccc(NC(=O)c2sc3nc(C)cc(C)c3c2N)cc1
The survival of the first is higher: 102% for the first, 65% for the second.

Going from `COc1ccc(CNC(=O)CCCn2nc(C)c3sc4ccccc4c3c2=O)cc1OC` to `CCCn1c(=O)n(-c2ccccc2Cl)c(=O)c2sc3ccccc3c21`, the survival rises from 87% to 95%.

First: CCc1ccc(-c2nc(CSCC(=O)N3CCN(c4ccc(F)cc4)CC3)c(C)o2)cc1
Second: Cc1oc(-c2ccccc2F)nc1CSCC(=O)N1CCN(c2ccccc2)CC1
The survival of the first is higher: 73% for the first, 62% for the second.

First: Cc1ccc(-c2nc(CS(=O)(=O)CC(=O)N3CCN(c4cccc(C)c4C)CC3)c(C)o2)cc1
Second: COc1ccc(-c2nc(CSCC(=O)N3CCN(c4cccc(C)c4C)CC3)c(C)o2)cc1OC
The survival of the first is higher: 116% for the first, 49% for the second.

Compared with `O=C(Cn1cc(SCc2ccccc2F)c2ccccc21)N1CCCCCC1`, `O=C(Cn1c2[n+](c3ccccc31)CC(O)CS2)N1CCCCC1` (centres undefined) is lower in survival: 73% for the first, 72% for the second.

Going from `CCOC(=O)C1CCN(C(=O)c2ccc3c(=O)n4nc(Nc5ccccc5)sc4nc3c2)CC1` to `CC1CCN(c2nc3c(S(=O)(=O)c4ccccc4)nnn3c3ccc(Cl)cc23)CC1`, the survival falls from 117% to 69%.

First: COc1ccccc1NC(=O)Cn1c(=O)n(-c2cccc(C(C)=O)c2)c(=O)c2c3c(sc21)CN(C(C)=O)CC3
Second: Cc1ccc(NC(=O)c2cnc(SCC(=O)N3CCCc4ccccc43)n(C)c2=O)cc1C
The survival of the first is higher: 89% for the first, 85% for the second.

Going from `COc1ccc(S(=O)(=O)c2c(O)c3ccc(C(=O)NCc4ccc(Cl)cc4)cc3[nH]c2=O)cc1` to `CC(C)Oc1ccc(CNC(=O)c2cccc(NC(=O)N3CCSc4ncccc43)c2)cc1`, the survival falls from 89% to 88%.

Going from `COc1cccc(CNC(=O)CN(C)S(=O)(=O)c2ccc3[nH]c4c(c3c2)CCCC4)c1` to `Cc1ccc(CCNC(=O)c2ccc3[nH]c(C)c(C)c3c2)cc1`, the survival rises from 75% to 116%.

Going from `COc1cccc2sc(NC(=O)c3ccc4c(c3)OCCO4)nc12` to `Cc1ccc(Cl)cc1NC(=O)c1ccc(NC(=O)N2CCSc3ncccc32)cc1`, the survival falls from 88% to 79%.

Going from `COc1ccc2oc(=O)c(-c3nnc(-c4ccc(C)cc4)o3)cc2c1` to `Cc1ccc(Nc2c(-c3ccc(O)cc3)nc3cccc(C)n23)cc1`, the survival falls from 138% to 84%.

Going from `Brc1cccc(-c2nnn3c2nc(N2CCCCC2)c2ccccc23)c1` to `CC1CCN(c2nc3c(-c4cccc(Br)c4)nnn3c3ccccc23)CC1`, the survival rises from 62% to 104%.

Going from `COc1ccc(-c2nnn3c2nc(NCc2ccccc2)c2ccccc23)cc1` to `O=S(=O)(c1ccccc1)c1nnn2c1nc(N1CCN(c3ccccc3)CC1)c1cc(Cl)ccc12`, the survival rises from 89% to 91%.

Going from `O=C(NCCCN1CCN(c2ccccc2)CC1)c1nnc(Cc2c(F)cccc2Cl)o1` to `COCCCNC(=O)c1cc(-c2cccnc2)nc2ccc(S(=O)(=O)N3CCC(C)CC3)cc12`, the survival rises from 71% to 113%.

Going from `Cc1cc(NC(=O)CCc2nc3cccnc3n2Cc2cccs2)ccc1Br` to `Cc1cccn2c(Nc3ccccc3)c(-c3cccs3)nc12`, the survival rises from 50% to 89%.

Compared with `COC(=O)CSc1ncc(C#N)c(N)n1`, `CC(C)CC1CC(C)(C(=O)CSc2n[nH]c(-c3ccccc3)n2)OC1=O` (centres undefined) is lower in survival: 110% for the first, 80% for the second.

Compared with `COc1ccc(C)cc1NC(=O)CCc1c(C)nn(-c2ccc(N3CCCCC3)nn2)c1C`, `CC(C)(C)c1ccc(C(=O)Nc2onc3c2CCCC3)cc1` is lower in survival: 78% for the first, 56% for the second.

Going from `O=C(Nc1onc2c1CCCC2)c1ccc(Cl)cc1` to `CCOc1ccc(C(=O)Nc2onc3c2CCCC3)cc1`, the survival falls from 77% to 72%.

First: CC(C)COc1ccc(C(=O)Nc2onc3c2CCCC3)cc1
Second: CCOc1ccc(NC(=O)c2ccc(NC(=O)N3CCSc4ncccc43)cc2)cc1
The survival of the first is higher: 103% for the first, 76% for the second.

Going from `CCCCn1cc(S(=O)(=O)c2ccccc2)c(=O)c2cc(F)c(N3CCC(C)CC3)cc21` to `CCCNS(=O)(=O)c1cc(-c2nn3c(C)nnc3c3ccccc23)ccc1C`, the survival falls from 68% to 61%.

First: C=CCn1c(SCc2cccnc2)nnc1-c1ccncc1
Second: COC(=O)c1cc(C)nc2c1c(=O)nc(SCc1cccc(C)c1)n2C1CC1
The survival of the first is higher: 88% for the first, 78% for the second.

First: CC(=O)c1ccc(NC(=O)c2cccc(NC(=O)N3CCSc4ncccc43)c2)cc1
Second: Cc1ccc(NC(=O)c2ccc(NC(=O)N3CCSc4ncccc43)cc2)c(C)c1
The survival of the first is lower: 79% for the first, 86% for the second.

Going from `Cc1cccn2c(Nc3ccccc3)c(-c3ccc(N4CCOCC4)cc3)nc12` to `Cc1ccc(Nc2c(-c3ccc(N4CCOCC4)cc3)nc3c(C)cccn23)cc1`, the survival falls from 113% to 56%.

First: Cc1ccccc1Nc1c(-c2ccc(O)cc2)nc2c(C)cccn12
Second: Cc1ccccc1Nc1c(-c2ccc(Cl)cc2)nc2c(C)cccn12
The survival of the first is higher: 72% for the first, 69% for the second.

First: Cc1cccc(C)c1Nc1c(-c2ccsc2)nc2cccc(C)n12
Second: Cc1ccc2nc(-c3ccsc3)c(Nc3ccc(Cl)cc3)n2c1
The survival of the first is lower: 54% for the first, 73% for the second.

Going from `CCOC(=O)c1cccc(NC(=O)N2CCOCC2)c1` to `C=C(C)c1cccc(C(C)(C)NC(=O)NC2CC(C)(C)NC(C)(C)C2)c1`, the survival rises from 80% to 107%.

In the case of `Cc1c(C(=O)OCCOc2ccccc2)[nH]c2c1C(=O)CC(c1ccc(C(C)(C)C)cc1)C2` (centres undefined), the survival is reported as 70%.

For `CCn1c(SCCOc2ccccc2F)nc2ccccc21`, the survival was 0% (active).
In the case of `O=C(Cn1c(SCCOc2ccccc2Cl)nc2ccccc21)N1CCOCC1`, the survival is reported as 39% (active).
For `Cc1cccc(OCCSc2nc3ccccc3n2CC(=O)N2CCCCC2)c1C`, the survival was 28% (active).
With `O=C(Cn1c(SCCOc2ccccc2Cl)nc2ccccc21)N1CCCCC1` the survival was 34% (active).
`COC(=O)Cn1c(SCCOc2ccccc2Cl)nc2ccccc21` was tested, and the survival was 42% (active).
In the case of `Cc1cccc(-c2nc(CSCC(=O)N3CCN(c4cccc(C)c4C)CC3)c(C)o2)c1`, the survival is reported as 8% (active).
`Cc1cccc(-c2nc(CSCC(=O)N3CCN(c4ccccc4)CC3)c(C)o2)c1` was tested, and the survival was 17% (active).
`Cc1ccc(-c2nnn3c2nc(N2CCC(C)CC2)c2ccccc23)cc1` was tested, and the survival was -6% (active).
With `Clc1ccc(-c2nnn3c2nc(N2CCCCC2)c2ccccc23)cc1` the survival was 25% (active).
For `COc1ccc(-c2nnn3c2nc(N2CCCC(C)C2)c2ccccc23)cc1` (centres undefined), the survival was -3% (active).
`CCCCOc1ccc(C(=O)Nc2onc3c2CCCC3)cc1` was tested, and the survival was 49% (active).
`Cc1ccc(C(=O)Nc2onc3c2CCCC3)cc1` was tested, and the survival was 46% (active).
In the case of `Cc1ccccc1NC(=O)c1ccc(NC(=O)N2CCSc3ncccc32)cc1`, the survival is reported as -2% (active).
`CCc1cccc(NC(=O)c2ccc(NC(=O)N3CCSc4ncccc43)cc2)c1` was tested, and the survival was -1% (active).
`CC(C)Oc1ccc(CNC(=O)c2ccc(NC(=O)N3CCSc4ncccc43)cc2)cc1` was tested, and the survival was 6% (active).
For `Cc1ccc(Nc2c(-c3ccc(C)cc3)nc3c(C)cccn23)cc1`, the survival was 9% (active).
`Cc1ccc(Nc2c(-c3ccsc3)nc3cccc(C)n23)cc1` was tested, and the survival was 25% (active).
In the case of `Cc1ccc(Nc2c(-c3ccsc3)nc3c(C)cccn23)cc1`, the survival is reported as 20% (active).
For `Cc1ccccc1Nc1c(-c2ccsc2)nc2c(C)cccn12`, the survival was 8% (active).
